Screens as filed in PubChem BioAssay.
A selection: hits, their analogues and other compounds. The true share with any hit is near 4%.
CSC inhib = cancer stem cell viability inhibitors, primary screen, luminescence; AID 2717, 2010; inhibition, % at 7.5 µM; cancer stem cell-like cells viability; 1.1% of 300,000 active; in the data active = inhibition above about 75%; inconclusive = no clear call, values can overlap the other calls; tested in HMLE shEcad cells
Beta cell apopt = inhibitors of cytokine-induced beta cell apoptosis, primary screen, luminescence | INS-1E cytokine-induced death, ATP luminescence, 48 h; percent of positive-control rescue, neutral wells zero | protection from apoptosis, % (no concentration beside the values) | 0.8% of 300,000 active | AID 435005, 2010;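 active = Every replicate reaches about 75%, or at least half do and their mean reaches it too, limit read from the data; inconclusive = At least half of replicates reach the limit but their mean does not; inactive = Under half of replicates reach the limit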;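 note: higher means more ATP so stronger rescue from cytokine killing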
Gli-Sufu block = Gli-Sufu pathway antagonists, primary screen, luciferase luminescence, Sufu-KO-LIGHT cells, uHTS; Sufu-KO-LIGHT fibroblasts, Gli luciferase reporter luminescence; inhibition, % at 5 µM; 0.74% of 340,000 active;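 active = inhibition above about 55%, limit read from the data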
Shn3 inh set2 = reduction of Shn3 3'UTR firefly luciferase signal, primary screen, Schnurri-3 inhibitor project, cell-based, Clone20 osteoblasts, set 2. Clone20 osteoblast Shn3 3'UTR firefly luciferase, 24 h. inhibition, % at 12.5 µM. 0.52% of 360,000 active. AID 588674, 2011;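 active = mean inhibition of at least 75% with every replicate also reaching 75%; inconclusive = mean inhibition at least 75% but some replicate below; inactive = mean inhibition below 75%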
PAX8 reporter = inhibitors of PAX8-driven TPO luciferase reporter, primary screen, RMG-I cells, single concentration. 1.2% of 360,000 active. inhibition, % at 12.6 µM. SteadyGlo, 24 h;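 active = mean replicate inhibition at least 60% with every replicate also reaching 60%; inconclusive = only one of the two criteria is met; inactive = mean below 60% and not all replicates reaching 60%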;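 note: luciferase light reporting Pax8 driven TPO promoter activity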
Mdm2-MdmX inh = inhibitors of human Mdm2-MdmX association, primary screen, cell-based, luminescence, split luciferase, SaOS-2, uHTS; Protein Mdm4 (Homo sapiens) + E3 ubiquitin-protein ligase Mdm2 (Homo sapiens), …; inhibition, % at 8 µM; 3% of 330,000 active; SaOS-2 split-luciferase Mdm2/MdmX complementation;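 active = inhibition of at least 50% at 8 µM in the primary screen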
Target sequence (O15151 whole entry, looked up): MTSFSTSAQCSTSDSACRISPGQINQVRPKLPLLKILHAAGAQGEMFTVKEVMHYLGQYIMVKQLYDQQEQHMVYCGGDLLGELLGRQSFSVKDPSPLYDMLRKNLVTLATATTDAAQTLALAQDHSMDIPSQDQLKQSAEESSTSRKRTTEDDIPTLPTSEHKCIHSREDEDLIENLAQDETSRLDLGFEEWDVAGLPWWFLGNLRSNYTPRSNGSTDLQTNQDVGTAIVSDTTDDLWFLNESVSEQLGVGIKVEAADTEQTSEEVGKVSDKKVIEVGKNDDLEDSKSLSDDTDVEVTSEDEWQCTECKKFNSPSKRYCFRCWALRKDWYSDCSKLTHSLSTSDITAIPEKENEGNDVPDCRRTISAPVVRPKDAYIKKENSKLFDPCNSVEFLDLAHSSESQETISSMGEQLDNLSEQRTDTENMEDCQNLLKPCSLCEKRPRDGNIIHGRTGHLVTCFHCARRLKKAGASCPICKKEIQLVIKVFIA
Target sequence (Q00987 whole entry, looked up): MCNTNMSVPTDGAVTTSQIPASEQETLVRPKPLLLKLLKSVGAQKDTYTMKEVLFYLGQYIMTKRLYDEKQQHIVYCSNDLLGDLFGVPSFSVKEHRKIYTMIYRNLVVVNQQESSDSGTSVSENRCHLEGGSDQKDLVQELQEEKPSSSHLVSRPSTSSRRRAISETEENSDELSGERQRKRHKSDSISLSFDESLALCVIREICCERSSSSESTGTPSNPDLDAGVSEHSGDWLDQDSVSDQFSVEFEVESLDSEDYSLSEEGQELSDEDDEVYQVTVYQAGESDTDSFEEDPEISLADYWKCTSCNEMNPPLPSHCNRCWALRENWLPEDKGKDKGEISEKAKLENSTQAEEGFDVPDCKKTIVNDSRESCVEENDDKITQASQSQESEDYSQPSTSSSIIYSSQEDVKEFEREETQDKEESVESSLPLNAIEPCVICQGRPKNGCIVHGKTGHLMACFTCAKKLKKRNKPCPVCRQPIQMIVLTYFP
Mdm2-MdmX conf = Mdm2-MdmX complex disruptors, retested hits, confirmation, luminescence, single concentration; shares compounds with Mdm2-MdmX inh; Mdm2-MdmX binding, luminescent assay; inhibition, % at 8 µM; 55% of 10,000 active; AID 489028, 2010; in the data active = inhibition above about 40%
FLuc counter = full-length luciferase signal inhibition, confirmation, counter-screen for Mdm2/MdmX interaction inhibitor project, cell-based, single concentration, SaOS-2; shares compounds with Mdm2-MdmX inh; SaOS-2 full-length luciferase counterscreen, luminescence; inhibition, % at 8 µM; 77% of 6,200 active; AID 504607, 2011;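 active = mean inhibition at 8 µM reaching about 37%, which flags the compound as non-specific, limit read from the data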;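 note: p53-null SaOS-2 cells with luciferase driven by a doxycycline-inducible promoter; compound on cells about two nights before reading with doxycycline added after day one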
Hits are given with their value.

For Oc1ccc(CNc2ccccc2)c2cccnc12 the results were CSC inhib inactive, Beta cell apopt 105.4, Gli-Sufu block inactive, Shn3 inh set2 inactive, Mdm2-MdmX inh 85.9, Mdm2-MdmX conf 44.0 and FLuc counter 50.9.
Cn1nnnc1SCC(=O)N1CCN(S(=O)(=O)c2ccc(Cl)cc2)CC1 was read as CSC inhib inactive, Gli-Sufu block inactive, Shn3 inh set2 inactive, PAX8 reporter inactive, Mdm2-MdmX inh 70 and Mdm2-MdmX conf inactive.
`COc1ccc2[nH]c3c(N4CCc5ccccc5C4)ncnc3c2c1` gave CSC inhib inactive, Beta cell apopt inactive, Gli-Sufu block inactive, Shn3 inh set2 inactive, PAX8 reporter inactive, Mdm2-MdmX inh 75.9, Mdm2-MdmX conf 50.0 and FLuc counter 62.9.
Cc1cc(O)c(C)c(O)c1/C=N/NC(=O)c1cccnc1 was read as CSC inhib inactive, Gli-Sufu block inactive, Shn3 inh set2 inactive, PAX8 reporter inactive, Mdm2-MdmX inh 57, Mdm2-MdmX conf 45 and FLuc counter 69.
CCCCCn1c(N)c(-c2nc3ccccc3s2)c2c([N+](=O)[O-])nn(C)c(=O)c21 was read as CSC inhib inactive, Beta cell apopt inactive, Gli-Sufu block inactive, Shn3 inh set2 inactive, Mdm2-MdmX inh 87 and Mdm2-MdmX conf inactive.
Cc1ccc(CNC(=O)c2ccc(N3CCC4(CC3)CC(c3ccccc3)=NO4)c(N)c2)cc1 was read as CSC inhib inactive, Beta cell apopt inactive, Gli-Sufu block inactive, Shn3 inh set2 inactive, PAX8 reporter inactive, Mdm2-MdmX inh 55 and Mdm2-MdmX conf inactive.
Screening CCC(=O)N1[C@H](C(=O)N(C)C)[C@@H](CO)[C@@H]2Cn3c(ccc(-c4ccccc4)c3=O)[C@@H]21 returned PAX8 reporter inactive.
O=[N+]([O-])c1ccc(N2CCN(C(=S)Nc3cccc(F)c3)CC2)cc1 was read as CSC inhib inactive, Beta cell apopt inactive, Gli-Sufu block inactive, Shn3 inh set2 inactive, PAX8 reporter inactive and Mdm2-MdmX inh inactive.
CCc1cc2c(NCCN3CCCCC3)ncnc2s1 was read as CSC inhib inactive, Beta cell apopt inactive, Gli-Sufu block inactive, Shn3 inh set2 inactive and Mdm2-MdmX inh inactive.
Cn1c(=O)[nH]c(=O)c2c1nc(N/N=C/c1ccncc1)n2Cc1ccc(Cl)cc1 was read as CSC inhib inactive, Beta cell apopt inactive, Gli-Sufu block inactive, Shn3 inh set2 inactive, PAX8 reporter inactive, Mdm2-MdmX inh 67 and Mdm2-MdmX conf inactive.
`CCCC(=O)Nc1ccc2c(c1)OC[C@@H](C)N(Cc1cccc(F)c1)C[C@H](C)[C@H](OC)CN(C)C2=O` gave PAX8 reporter inactive.
For COc1ccc(OC)c(N(/C(N)=N/c2nc(C)cc(C)n2)S(=O)(=O)c2ccc(NC(C)=O)cc2)c1 the results were CSC inhib inactive, Beta cell apopt inactive, Gli-Sufu block inactive, Shn3 inh set2 inactive, PAX8 reporter inactive, Mdm2-MdmX inh 62.8, Mdm2-MdmX conf inactive and FLuc counter 90.1.
C[C@H](CO)N1C[C@H](C)[C@H](CN(C)S(=O)(=O)c2cccs2)OCCCC[C@H](C)Oc2ccc(NC(=O)Nc3ccc4c(c3)OCO4)cc2C1=O was read as PAX8 reporter inactive.
`Cc1ccc(S(=O)(=O)Nc2nc3ccccc3nc2Nc2cccc(S(=O)(=O)N3CCCC3)c2)cc1` gave CSC inhib 114.4, Beta cell apopt inactive, Gli-Sufu block inactive, Shn3 inh set2 inactive, PAX8 reporter inactive, Mdm2-MdmX inh 53.5, Mdm2-MdmX conf 50.6 and FLuc counter 93.0.
`O=C(CN(c1ccc(Br)cc1)S(=O)(=O)c1ccc(Cl)c([N+](=O)[O-])c1)NCCc1ccccc1` gave CSC inhib inactive, Beta cell apopt inactive, Gli-Sufu block inactive, Shn3 inh set2 inactive, PAX8 reporter inactive and Mdm2-MdmX inh inactive.
`COc1ccccc1N1CCN(C(=O)COc2ccc(Cl)cc2Br)CC1` gave Beta cell apopt inactive, Gli-Sufu block inactive, Shn3 inh set2 inactive, Mdm2-MdmX inh 57.1, Mdm2-MdmX conf inactive and FLuc counter 59.6.
For NC(=O)c1sc2nc3c(c(-c4cccs4)c2c1N)CCCCC3 the results were CSC inhib inactive, Beta cell apopt inactive, Gli-Sufu block inactive, Shn3 inh set2 inactive, Mdm2-MdmX inh 85, Mdm2-MdmX conf 88 and FLuc counter 53.
Screening O=C(Nc1ccc(Cl)c(Cl)c1)N[C@H]1CC[C@@H](CCn2cc(C3CCCC3)nn2)O[C@@H]1CO returned PAX8 reporter inactive.
Screening CCCCN(CC)CCNC(=O)c1cc2c(-c3ccc(Cl)cc3)nn(C)c2s1 returned CSC inhib 112, Beta cell apopt inactive, Gli-Sufu block inactive, Shn3 inh set2 inactive, PAX8 reporter inactive, Mdm2-MdmX inh 58, Mdm2-MdmX conf inactive and FLuc counter inactive.
`CCC(=O)Nc1ccc2c(c1)C(=O)N(C)C[C@H](OC)[C@@H](C)CN(C(=O)c1ccncc1)[C@@H](C)CO2` gave PAX8 reporter inactive.
O=C(C[C@H]1C=C[C@H](NC(=O)C2CCC2)[C@H](CO)O1)NCc1ccncc1 was read as PAX8 reporter inactive.
Screening COc1ccc(NC(=O)COc2ccc(C(=O)NCc3cccnc3)cc2OC)cc1 returned CSC inhib inactive, Beta cell apopt inactive, Gli-Sufu block inactive, Shn3 inh set2 inactive, PAX8 reporter inactive and Mdm2-MdmX inh inactive.
CS(=O)(=O)Nc1ccc2c(c1)[C@@H]1C[C@H](CC(=O)NCC3CC3)O[C@@H](CO)[C@@H]1O2 was read as PAX8 reporter inactive.
For COc1cccc(CNc2ncnc3ccc(-c4c(C)noc4C)cc23)c1 the results were CSC inhib inactive, Beta cell apopt inactive, Gli-Sufu block inactive, Shn3 inh set2 inactive, PAX8 reporter inactive, Mdm2-MdmX inh 85, Mdm2-MdmX conf 73 and FLuc counter inactive.
CCCCCCNC(=O)c1cn(CC)c2cc(N3CCN(C)CC3)c(F)cc2c1=O was read as CSC inhib inactive, Beta cell apopt inactive, Gli-Sufu block inactive, Shn3 inh set2 inactive, PAX8 reporter inactive, Mdm2-MdmX inh 51 and Mdm2-MdmX conf inactive.
O=C(CN1C(=O)S/C(=C\c2ccc(-c3cc(C(=O)O)ccc3Cl)o2)C1=O)Nc1ccc2c(c1)OCO2 was read as CSC inhib inactive, Beta cell apopt inactive, Shn3 inh set2 inactive, PAX8 reporter inactive and Mdm2-MdmX inh inactive.
